Experimental data: PubChem BioAssay (NCI)
This is part of a sample that, as a whole, favours compounds with a hit. Of some 83,000 tested, about 20% had one in any assay.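 Assay: single dose, 48 h. Readout: percent growth (0 = no net growth; negative = cell death). Active: <10.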 Calls of active or inactive are those of the source.

Key:
Assay in all cases: NCI-60 one-dose screen, 48 h (100 = growth as untreated, 0 = no growth, -100 = all killed)
Conditions in all cases: 10 µM unless noted
RPMI-8226 leukemia = test system: RPMI-8226 leukemia
OVCAR-8 ovarian = test system: OVCAR-8 ovarian
SK-OV-3 ovarian = test system: SK-OV-3 ovarian
IGROV1 ovarian = test system: IGROV1 ovarian
OVCAR-3 ovarian = test system: OVCAR-3 ovarian
HS 578T breast = test system: HS 578T breast
NCI/ADR-RES ovarian = test system: NCI/ADR-RES ovarian
T-47D breast = test system: T-47D breast
BT-549 breast = test system: BT-549 breast
MDA-MB-435 melanoma = test system: MDA-MB-435 melanoma
SW-620 colon = test system: SW-620 colon
MCF7 breast = test system: MCF7 breast
HCT-116 colon = test system: HCT-116 colon
HCC-2998 colon = test system: HCC-2998 colon
KM12 colon = test system: KM12 colon
OVCAR-4 ovarian = test system: OVCAR-4 ovarian
OVCAR-5 ovarian = test system: OVCAR-5 ovarian

Measured: growth

O=C(Nc1cccc(Cl)c1)c1cc(N=Nc2ccc([N+](=O)[O-])cc2Cl)ccc1O
inactive: OVCAR-8 ovarian 15.6% | SK-OV-3 ovarian 93.1% | IGROV1 ovarian 22.9% | OVCAR-3 ovarian 85% | HS 578T breast 54% | NCI/ADR-RES ovarian 67.6% | T-47D breast 53.6% | BT-549 breast 81% | MDA-MB-435 melanoma 90.5% | SW-620 colon 86.1% | MCF7 breast 32% | HCT-116 colon 52.9% | HCC-2998 colon 45.8% | KM12 colon 93.7%
active: RPMI-8226 leukemia 3.54%

COc1ccc(/C=N\NC(=O)c2cc(-c3ccc(Br)cc3)n(-c3ccc(S(N)(=O)=O)cc3)n2)cc1
active: MDA-MB-435 melanoma -43.8%
inactive: RPMI-8226 leukemia 61.1% | OVCAR-8 ovarian 72% | OVCAR-4 ovarian 57.6% | SK-OV-3 ovarian 74.1% | IGROV1 ovarian 46.2% | OVCAR-3 ovarian 21.2% | HS 578T breast 22.4% | NCI/ADR-RES ovarian 31.4% | T-47D breast 30.9% | BT-549 breast 76.1% | SW-620 colon 36.9% | MCF7 breast 18.3% | HCT-116 colon 28.4% | HCC-2998 colon 66% | KM12 colon 30.8%

COc1cc(OC)cc(C2CC(=O)Nc3c2c(C)nn3-c2nc3ccccc3[nH]2)c1 (stereo unspecified)
active: RPMI-8226 leukemia -8.64% | SK-OV-3 ovarian -2.88% | OVCAR-3 ovarian 7.11% | MDA-MB-435 melanoma 9.66% | MCF7 breast 7.95% | HCT-116 colon 0.333%
inactive: OVCAR-8 ovarian 17.8% | OVCAR-4 ovarian 42.4% | IGROV1 ovarian 14.6% | HS 578T breast 27.1% | NCI/ADR-RES ovarian 64.3% | BT-549 breast 39.1% | SW-620 colon 24% | HCC-2998 colon 69.1% | KM12 colon 30.5%

CCN1CCN(c2nc(C)cc(NCc3cc(Nc4ccnc5cc(Cl)ccc45)ccc3F)n2)CC1
inactive: OVCAR-8 ovarian 17.4% | OVCAR-4 ovarian 26.1% | SK-OV-3 ovarian 31.5% | IGROV1 ovarian 15.8% | OVCAR-3 ovarian 10.5% | NCI/ADR-RES ovarian 24.6% | BT-549 breast 36.1% | SW-620 colon 11.5% | KM12 colon 26.9%
active: RPMI-8226 leukemia -31.1% | HS 578T breast 9.27% | T-47D breast -24.3% | MDA-MB-435 melanoma -88.4% | MCF7 breast 1.98% | HCT-116 colon 2.33% | HCC-2998 colon -34.9%

O=C(NCCNc1cc(-c2cn(-c3ccccc3)nc2-c2cccc(O)c2)ccn1)Nc1ccccc1
inactive: RPMI-8226 leukemia 60.1% | OVCAR-8 ovarian 74.3% | OVCAR-4 ovarian 70.1% | SK-OV-3 ovarian 65.1% | IGROV1 ovarian 67% | OVCAR-3 ovarian 82.3% | NCI/ADR-RES ovarian 75.4% | T-47D breast 45.9% | BT-549 breast 52.9% | SW-620 colon 84.5% | MCF7 breast 78.4% | HCT-116 colon 53.2% | KM12 colon 89.2%

COCCc1ccc(OCC(O)CNC(C)C)cc1 (stereo unspecified)
inactive: RPMI-8226 leukemia 98.1% | OVCAR-8 ovarian 101% | OVCAR-5 ovarian 110% | SK-OV-3 ovarian 106% | IGROV1 ovarian 104% | OVCAR-3 ovarian 118% | HS 578T breast 101% | T-47D breast 102% | BT-549 breast 94.2% | MDA-MB-435 melanoma 97.4% | SW-620 colon 105% | MCF7 breast 101% | HCT-116 colon 101% | HCC-2998 colon 102% | KM12 colon 105%

COc1ccc2[nH]c(O)c(C(=Nc3ccc(N(C)C(=O)CN4CCN(C)CC4)cc3)c3ccccc3)c2c1
inactive: RPMI-8226 leukemia 38.8% | OVCAR-8 ovarian 43.9% | OVCAR-4 ovarian 47.1% | IGROV1 ovarian 22.5% | OVCAR-3 ovarian 75.9% | NCI/ADR-RES ovarian 82.2% | T-47D breast 53.4% | BT-549 breast 35.8% | MDA-MB-435 melanoma 42.3% | SW-620 colon 16.8% | MCF7 breast 29% | HCT-116 colon 11.1% | HCC-2998 colon 34.3% | KM12 colon 18.2%
active: SK-OV-3 ovarian 5.77% | HS 578T breast -16.8%

Clc1ccc(-c2c3ccc(=[N+]4CCCCC4)cc-3oc3cc(N4CCCCC4)ccc23)cc1
active: RPMI-8226 leukemia -41.9% | OVCAR-8 ovarian -50.6% | OVCAR-4 ovarian -82.5% | SK-OV-3 ovarian -95.8% | IGROV1 ovarian -77% | OVCAR-3 ovarian -98.3% | HS 578T breast -26.1% | NCI/ADR-RES ovarian -65.7% | BT-549 breast -93.5% | MDA-MB-435 melanoma -59.9% | SW-620 colon -83.8% | MCF7 breast -73.9% | HCT-116 colon -97.3% | HCC-2998 colon -95.6% | KM12 colon -86.9%

COc1ccc(C2=NN(C(=O)c3cc(OC)c(OC)c(OC)c3)C(c3ccc(Cl)cc3)C2)cc1OC (stereo unspecified)
active: RPMI-8226 leukemia -18.4% | OVCAR-3 ovarian -35.2% | HS 578T breast 0.152% | HCC-2998 colon -62.4%
inactive: OVCAR-8 ovarian 34.4% | OVCAR-5 ovarian 41.4% | SK-OV-3 ovarian 25.8% | IGROV1 ovarian 36.7% | BT-549 breast 49.9% | SW-620 colon 30.1% | MCF7 breast 18.7% | KM12 colon 15.9%

COc1ccccc1N1C(=O)/C(=C/C2=Cc3ccccc3OC2)SC1=S
inactive: RPMI-8226 leukemia 91.4% | OVCAR-5 ovarian 99.2% | OVCAR-4 ovarian 83.2% | SK-OV-3 ovarian 95.2% | IGROV1 ovarian 97.2% | OVCAR-3 ovarian 101% | HS 578T breast 94.6% | NCI/ADR-RES ovarian 109% | T-47D breast 89.7% | MDA-MB-435 melanoma 97.8% | SW-620 colon 95.4% | MCF7 breast 95.5% | HCT-116 colon 84.9% | HCC-2998 colon 102% | KM12 colon 99.6%

COc1ccc(CNC(=O)C(O)C(Cc2ccccc2)NC(=O)c2[nH]c3ccccc3c(=O)c2C)cc1OC (stereo unspecified)
inactive: RPMI-8226 leukemia 111% | OVCAR-8 ovarian 103% | SK-OV-3 ovarian 103% | IGROV1 ovarian 112% | OVCAR-3 ovarian 111% | HS 578T breast 97.4% | NCI/ADR-RES ovarian 107% | T-47D breast 97.8% | BT-549 breast 104% | MDA-MB-435 melanoma 101% | SW-620 colon 113% | MCF7 breast 99.7% | HCT-116 colon 106% | HCC-2998 colon 117% | KM12 colon 105%

O=C(O)C1CCC(=O)N1C(=O)OCc1ccccc1 (stereo unspecified)
inactive: RPMI-8226 leukemia 88.8% | OVCAR-8 ovarian 96.3% | OVCAR-4 ovarian 101% | SK-OV-3 ovarian 109% | IGROV1 ovarian 110% | OVCAR-3 ovarian 118% | HS 578T breast 136% | NCI/ADR-RES ovarian 98.4% | T-47D breast 108% | BT-549 breast 112% | MDA-MB-435 melanoma 91.3% | SW-620 colon 101% | MCF7 breast 91.6% | HCT-116 colon 107% | HCC-2998 colon 104% | KM12 colon 115%

CN(C)CCNc1nc2ccccc2c2c1c1c(n2Cc2ccccc2)-c2ccccc2C1=O
active: RPMI-8226 leukemia -72.7% | OVCAR-8 ovarian -53% | OVCAR-4 ovarian -93.6% | SK-OV-3 ovarian -92.5% | IGROV1 ovarian -72.9% | OVCAR-3 ovarian -79.2% | HS 578T breast -90.4% | NCI/ADR-RES ovarian -72.6% | T-47D breast -41.2% | BT-549 breast -86.8% | MDA-MB-435 melanoma -65.1% | SW-620 colon -92.8% | MCF7 breast -93.2% | HCT-116 colon -78.2% | HCC-2998 colon -91.3% | KM12 colon -74.6%

CCCCCCCCCCCCCCCCCCOc1ccccc1CC(=O)OCCC[N+](C)(C)C
inactive: RPMI-8226 leukemia 38.1% | OVCAR-5 ovarian 46.9% | OVCAR-4 ovarian 35% | SK-OV-3 ovarian 94.2% | OVCAR-3 ovarian 64.3% | HS 578T breast 67.2% | NCI/ADR-RES ovarian 100% | T-47D breast 72.3% | BT-549 breast 102% | MDA-MB-435 melanoma 58.3% | SW-620 colon 40% | MCF7 breast 46.5% | HCT-116 colon 64% | HCC-2998 colon 37.2% | KM12 colon 76.1%
active: IGROV1 ovarian -15.2%

Cc1ccc(S(=O)(=O)Oc2cc(OS(=O)(=O)c3ccc(C)cc3)cc(OS(=O)(=O)c3ccc(C)cc3)c2)cc1
inactive: RPMI-8226 leukemia 88.6% | OVCAR-8 ovarian 107% | OVCAR-4 ovarian 93.2% | SK-OV-3 ovarian 101% | OVCAR-3 ovarian 96.3% | HS 578T breast 95.8% | NCI/ADR-RES ovarian 95.6% | T-47D breast 97.8% | BT-549 breast 118% | SW-620 colon 92.2% | MCF7 breast 104% | HCT-116 colon 103% | HCC-2998 colon 139% | KM12 colon 123%

CCN(CC)CCN1CC(O)=C(c2nc(-c3ccc(Cl)cc3)cs2)C1=N
active: MDA-MB-435 melanoma -62.4% | SW-620 colon -56.2% | HCT-116 colon 1.48% | HCC-2998 colon -70.7%
inactive: RPMI-8226 leukemia 13.6% | OVCAR-8 ovarian 44.6% | OVCAR-4 ovarian 84.6% | SK-OV-3 ovarian 101% | IGROV1 ovarian 40.8% | OVCAR-3 ovarian 80.5% | HS 578T breast 47.2% | NCI/ADR-RES ovarian 69.4% | T-47D breast 17.2% | BT-549 breast 49.9% | MCF7 breast 10.1% | KM12 colon 33.7%

c1ccc(Nc2nc(-c3ccccn3)cs2)nc1
active: IGROV1 ovarian 9.37% | NCI/ADR-RES ovarian -0.82%
inactive: RPMI-8226 leukemia 14.6% | OVCAR-8 ovarian 14.4% | OVCAR-5 ovarian 53% | SK-OV-3 ovarian 29.5% | OVCAR-3 ovarian 39.7% | T-47D breast 26.4% | BT-549 breast 43.9% | MDA-MB-435 melanoma 30.9% | SW-620 colon 30.2% | MCF7 breast 14.7% | HCT-116 colon 10.3% | HCC-2998 colon 38.3% | KM12 colon 29%

Cc1ccc(S(=O)(=O)n2cc(CNc3ccc(N4CCOCC4=O)cc3)c3ccccc32)cc1
inactive: RPMI-8226 leukemia 67.9% | OVCAR-8 ovarian 81.7% | OVCAR-4 ovarian 62.3% | SK-OV-3 ovarian 87.4% | IGROV1 ovarian 67.5% | OVCAR-3 ovarian 86.8% | HS 578T breast 89.6% | NCI/ADR-RES ovarian 78% | T-47D breast 56.9% | MDA-MB-435 melanoma 97% | SW-620 colon 78.7% | MCF7 breast 61.9% | HCT-116 colon 76.8% | HCC-2998 colon 97.8% | KM12 colon 96.7%

Cc1ccc(NCCN(C)C)c2c(=O)c3ccccc3sc12
inactive: OVCAR-8 ovarian 16.3% | OVCAR-4 ovarian 42.4% | OVCAR-3 ovarian 33.8% | HS 578T breast 46.4% | NCI/ADR-RES ovarian 38.6% | T-47D breast 22.3% | BT-549 breast 76.6% | MDA-MB-435 melanoma 13.2% | HCT-116 colon 10.2% | KM12 colon 23.3%
active: RPMI-8226 leukemia -23.4% | IGROV1 ovarian -30.9% | SW-620 colon 8.96% | MCF7 breast 0.259% | HCC-2998 colon -16.2%
